Measurements: PubChem BioAssay AID1159580 (chemical genetic matrix, 2015)
The whole screen tested about 5,500 compounds, of which about 2,000 (36%) were called active. Not shown: some 18% with an inconclusive outcome. Cut-off read from the data, not from the text of the source: active = normalized growth mostly below about 0.91 (no sharp cut-off); inconclusive = no clear call, values can overlap the other calls; inactive = mostly above about 0.92. The list shows a part of the results.

Experiment: chemical genetic growth profiling, strain panel (AID 1159580);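 note: tested at 20 µM; growth read once vehicle control cultures reached saturation at 30 °C; 1 = growth at the plate median or of vehicle wells; lower values mean less growth of the strain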
Settings: S. cerevisiae deletion strains, growth OD
[1] = locus YCL061C, strain MRC1 (second series), hits give low values
[2] = locus YDR363W, strain ESC2, hits give low values
[3] = locus YER002W, strain NOP16, hits give low values
[4] = locus YJR075W, strain HOC1, hits give low values
[5] = locus YMR307W, strain GAS1, hits give low values
[6] = locus YNL197C, strain WHI3, hits give low values
[7] = locus YNL224C, strain SQS1, hits give low values
[8] = locus YOR083W, strain WHI5 (second series), hits give low values
[9] = locus YPL241C, strain CIN2, hits give low values

Measured: normalized growth

CCCN(CCC)[C@@H]1CCc2c(F)ccc(O)c2C1
inactive: locus YAL013W, strain DEP1, hits give low values 1.01 | locus YAL040C, strain CLN3, hits give low values 1.01 | [1] 1.01 | locus YDR150W, strain NUM1, hits give low values 0.983 | [2] 1.01 | [3] 1 | [4] 1.02 | locus YMR263W, strain SAP30, hits give low values 1.01 | [5] 1 | [6] 0.992 | [7] 0.999 | [8] 1.01 | locus YPL055C, strain LGE1, hits give low values 1.01 | [9] 1

CCCN(CCC)[C@H]1CCc2c(F)ccc(O)c2C1
inactive: [1] 1 | [2] 1.01 | [3] 0.998 | locus YGR229C, strain SMI1, hits give low values 1.02 | [4] 1.01 | [5] 0.993 | [6] 0.979 | [7] 0.995 | [8] 1.01 | [9] 1
active: locus YNL128W, strain TEP1, hits give low values 0.428

CN(C)CC(=O)OC[C@@H](O)[C@@H](O)[C@H](O)[C@@H](O)C(=O)O
inactive: locus YHR030C, strain SLT2, hits give low values 0.956 | locus YHR079C, strain IRE1, hits give low values 0.944 | locus YJL095W, strain BCK1, hits give low values 0.954 | locus YJR066W, strain TOR1, hits give low values 0.924 | locus YLR113W, strain HOG1, hits give low values 0.956 | locus YNL183C, strain NPR1, hits give low values 0.896 | locus YOR231W, strain MKK1, hits give low values 0.964 | locus YPL256C, strain CLN2, hits give low values 0.969
